# The full data set covers some 7,900 targets. This sample favours those with a hit. About 0.6% of all pairs of compound and target were hits. A number with no mark means an inactive call.
# Experiments:
# Experiment in all cases: log2 fold change, soluble protein after heating vs DMSO (PISA); higher = thermal stabilisation; K562 cells, 10 uM, 30 min; active = over 0.2 and 3.5 SD of the protein, either way, in both replicates (recomputed)
# [1] = compound: CC1=C(C=C(C=C1)NC(=O)C2=CC(=CC=C2)C(C)(C)C#N)NC3=CC4=C(C=C3)N=CN(C4=O)C
# How it was run: (§1)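 Quantification of soluble protein used TMTpro 16plex LC-MS/MS, with channel sums equalised. Samples were the supernatant after 21,000xg for 90 min of pooled aliquots from K562 cells (2×10^6 cells/mL) treated with 10 μM compound for 30 min, heated for 3 min over 48°C-58°C, and extracted in PBS with 0.5% NP-40 at 4°C. Values, from duplicates, describe thermal stability against control samples on a log2 fold-change scale.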
# [2] = compound: CC1=C(C=C(C=C1)NC(=O)C2=CC(=CC=C2)N(C)C)NC(=O)C3=CC=C(C=C3)O
# How it was run: as §1
# [3] = compound: CC1=CC=C(C=C1)SC2=C3C=C(SC3=CN=C2)C(=O)N
# How it was run: as §1
# [4] = compound: CC1=NC(=CC=C1)C2=C(N=C(N2)C(C)(C)C)C3=CC4=NC=CN=C4C=C3
# How it was run: as §1
# Nexturastat A = compound: CCCCN(Cc1ccc(C(=O)NO)cc1)C(=O)Nc1ccccc1 [Nexturastat A]
# How it was run: as §1
# vemurafenib = compound: CCCS(=O)(=O)Nc1ccc(F)c(C(=O)c2c[nH]c3ncc(-c4ccc(Cl)cc4)cc23)c1F [vemurafenib]
# How it was run: as §1
# [5] = compound: CCCS(=O)(=O)Nc1ccc(F)c(C(=O)c2c[nH]c3ncc(Cl)cc23)c1F
# How it was run: as §1
# [6] = compound: CCCc1cc(C)[nH]c(=O)c1CNC(=O)c1cc(-c2ccnc(N3CCN(C)CC3)c2)cc2c1cnn2C(C)C
# How it was run: as §1
# givinostat = compound: CCN(CC)Cc1ccc2cc(COC(=O)Nc3ccc(C(=O)NO)cc3)ccc2c1 [givinostat]
# How it was run: as §1
# barasertib = compound: CCN(CCCOc1ccc2c(Nc3cc(CC(=O)Nc4cccc(F)c4)[nH]n3)ncnc2c1)CCOP(=O)(O)O [barasertib]
# How it was run: as §1
# [7] = compound: CC[C@@H]1C(=O)N(C)c2cnc(Nc3ccc(C(=O)NC4CCN(C)CC4)cc3OC)nc2N1C1CCCC1
# How it was run: as §1
# volasertib = compound: CC[C@@H]1C(=O)N(C)c2cnc(Nc3ccc(C(=O)N[C@H]4CC[C@H](N5CCN(CC6CC6)CC5)CC4)cc3OC)nc2N1C(C)C [volasertib]
# How it was run: as §1
# [8] = compound: CC[C@H](C)N1C=C(C2=C(C=C(C=C21)C3=CN=C(C=C3)N4CCNCC4)C(=O)NCC5=C(C=C(NC5=O)C)C)C
# How it was run: as §1
# epoxomicin = compound: CC[C@H](C)[C@@H](C(=O)N[C@@H]([C@@H](C)O)C(=O)N[C@@H](CC(C)C)C(=O)[C@]1(CO1)C)NC(=O)[C@H]([C@@H](C)CC)N(C)C(=O)C [epoxomicin]
# How it was run: as §1
# [9] = compound: CCn1c(C(=O)N(C2CC2)C2CC2)cc2c3c(ncn3C)c(Nc3cc(C)n(C)n3)nc21
# How it was run: as §1
# [10] = compound: CCn1cc(-c2ccnc3[nH]c(-c4cccc(CN(C)C)c4)cc23)c(-c2ccc(NC(=O)N(C)C)cc2)n1
# How it was run: as §1
# [11] = compound: CN(C)CC(=O)Nc1ccc2[nH]c(=O)c3ccccc3c2c1
# How it was run: as §1
# rosiglitazone = compound: CN(CCOC1=CC=C(C=C1)C[C@H]2C(=O)NC(=O)S2)C3=CC=CC=N3 (racemic) [rosiglitazone]
# How it was run: as §1
# [12] = compound: CN1C2=C(C3=C1C(=O)N(N=C3)CC4=CC(=CC=C4)N)SC(=C2)S(=O)C
# How it was run: as §1
# [13] = compound: CN1CCC(CNc2ccc3ncc(-c4cccc(OC(F)(F)F)c4)n3n2)CC1
# How it was run: as §1
# Chain of UniProt O94925 (O94925 whole entry, looked up): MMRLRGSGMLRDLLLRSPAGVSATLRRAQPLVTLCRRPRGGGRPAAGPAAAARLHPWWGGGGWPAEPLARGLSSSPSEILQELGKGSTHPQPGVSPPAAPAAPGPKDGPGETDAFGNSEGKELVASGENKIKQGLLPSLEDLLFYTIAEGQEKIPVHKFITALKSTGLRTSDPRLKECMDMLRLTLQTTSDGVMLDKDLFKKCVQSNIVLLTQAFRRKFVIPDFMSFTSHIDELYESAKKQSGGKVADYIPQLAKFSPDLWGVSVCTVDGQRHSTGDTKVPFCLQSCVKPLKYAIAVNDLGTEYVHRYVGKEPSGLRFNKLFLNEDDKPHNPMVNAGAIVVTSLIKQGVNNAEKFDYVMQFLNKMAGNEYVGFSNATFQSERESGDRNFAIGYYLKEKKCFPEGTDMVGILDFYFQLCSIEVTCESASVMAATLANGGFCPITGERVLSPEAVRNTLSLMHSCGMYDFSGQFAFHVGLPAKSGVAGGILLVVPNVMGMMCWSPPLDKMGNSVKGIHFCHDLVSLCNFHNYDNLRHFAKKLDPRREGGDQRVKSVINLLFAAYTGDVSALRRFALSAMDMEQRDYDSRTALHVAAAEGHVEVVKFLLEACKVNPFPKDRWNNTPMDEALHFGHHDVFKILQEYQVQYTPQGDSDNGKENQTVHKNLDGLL
# Chain of UniProt Q6Y7W6 (Q6Y7W6 whole entry, looked up): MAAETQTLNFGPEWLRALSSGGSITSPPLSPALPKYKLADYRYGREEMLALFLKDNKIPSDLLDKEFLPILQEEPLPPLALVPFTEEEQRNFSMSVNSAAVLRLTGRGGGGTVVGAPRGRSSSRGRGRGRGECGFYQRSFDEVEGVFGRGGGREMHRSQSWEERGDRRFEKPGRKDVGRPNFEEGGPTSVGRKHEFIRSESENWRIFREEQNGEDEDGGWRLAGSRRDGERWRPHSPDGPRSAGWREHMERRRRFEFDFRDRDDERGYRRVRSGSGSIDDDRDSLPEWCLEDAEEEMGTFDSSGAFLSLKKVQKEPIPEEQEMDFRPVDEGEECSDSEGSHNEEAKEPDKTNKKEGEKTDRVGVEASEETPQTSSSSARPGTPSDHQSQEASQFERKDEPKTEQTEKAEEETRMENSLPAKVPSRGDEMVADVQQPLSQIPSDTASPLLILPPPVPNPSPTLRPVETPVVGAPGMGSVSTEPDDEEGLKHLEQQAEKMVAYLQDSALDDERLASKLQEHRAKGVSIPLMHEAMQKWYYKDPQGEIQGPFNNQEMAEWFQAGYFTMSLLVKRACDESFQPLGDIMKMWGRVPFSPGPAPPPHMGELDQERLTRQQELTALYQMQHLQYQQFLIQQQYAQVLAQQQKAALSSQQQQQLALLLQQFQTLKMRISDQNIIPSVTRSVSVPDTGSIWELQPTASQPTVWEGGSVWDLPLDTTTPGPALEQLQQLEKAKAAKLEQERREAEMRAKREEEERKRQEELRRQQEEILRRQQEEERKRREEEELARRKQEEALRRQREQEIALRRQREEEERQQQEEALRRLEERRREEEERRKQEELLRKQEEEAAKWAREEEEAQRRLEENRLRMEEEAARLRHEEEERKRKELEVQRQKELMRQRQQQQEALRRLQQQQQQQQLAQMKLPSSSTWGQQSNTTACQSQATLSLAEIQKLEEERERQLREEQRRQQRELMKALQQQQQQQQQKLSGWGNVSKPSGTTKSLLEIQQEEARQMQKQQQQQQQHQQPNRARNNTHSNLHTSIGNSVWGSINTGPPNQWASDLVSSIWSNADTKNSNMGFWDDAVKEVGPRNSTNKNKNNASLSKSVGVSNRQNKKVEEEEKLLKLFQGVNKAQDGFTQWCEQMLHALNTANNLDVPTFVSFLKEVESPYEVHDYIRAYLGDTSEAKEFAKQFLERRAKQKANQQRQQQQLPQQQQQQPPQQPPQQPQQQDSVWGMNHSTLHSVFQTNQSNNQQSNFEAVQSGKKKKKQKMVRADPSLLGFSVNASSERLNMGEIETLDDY
# Chain of UniProt P51570 (P51570 whole entry, looked up): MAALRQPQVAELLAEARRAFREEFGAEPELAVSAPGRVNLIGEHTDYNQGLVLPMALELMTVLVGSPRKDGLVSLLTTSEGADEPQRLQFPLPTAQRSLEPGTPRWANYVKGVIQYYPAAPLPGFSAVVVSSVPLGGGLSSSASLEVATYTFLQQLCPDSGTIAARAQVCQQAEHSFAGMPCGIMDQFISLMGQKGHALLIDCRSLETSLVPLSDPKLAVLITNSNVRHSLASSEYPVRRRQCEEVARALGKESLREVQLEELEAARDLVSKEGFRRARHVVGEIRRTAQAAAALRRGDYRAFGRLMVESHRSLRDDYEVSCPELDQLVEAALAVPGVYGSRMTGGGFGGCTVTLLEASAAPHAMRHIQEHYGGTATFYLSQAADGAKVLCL
# Chain of UniProt Q9Y6M1 (Q9Y6M1 whole entry, looked up): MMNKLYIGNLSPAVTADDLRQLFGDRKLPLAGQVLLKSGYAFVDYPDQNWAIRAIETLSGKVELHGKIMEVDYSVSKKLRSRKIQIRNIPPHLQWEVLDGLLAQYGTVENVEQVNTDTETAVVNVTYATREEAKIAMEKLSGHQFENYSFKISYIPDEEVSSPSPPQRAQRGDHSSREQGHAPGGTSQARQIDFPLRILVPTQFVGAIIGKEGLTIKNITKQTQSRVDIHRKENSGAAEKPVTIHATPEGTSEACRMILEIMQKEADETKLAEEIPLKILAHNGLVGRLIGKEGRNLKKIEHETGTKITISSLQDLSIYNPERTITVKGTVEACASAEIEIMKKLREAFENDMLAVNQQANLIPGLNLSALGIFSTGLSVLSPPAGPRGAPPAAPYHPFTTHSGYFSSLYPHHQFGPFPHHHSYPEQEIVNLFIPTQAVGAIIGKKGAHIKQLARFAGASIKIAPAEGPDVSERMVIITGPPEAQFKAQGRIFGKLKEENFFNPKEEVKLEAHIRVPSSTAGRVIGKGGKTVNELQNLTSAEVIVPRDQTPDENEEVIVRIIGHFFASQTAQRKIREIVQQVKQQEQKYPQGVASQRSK
# Chain of UniProt Q7Z4Q2 (Q7Z4Q2 whole entry, looked up): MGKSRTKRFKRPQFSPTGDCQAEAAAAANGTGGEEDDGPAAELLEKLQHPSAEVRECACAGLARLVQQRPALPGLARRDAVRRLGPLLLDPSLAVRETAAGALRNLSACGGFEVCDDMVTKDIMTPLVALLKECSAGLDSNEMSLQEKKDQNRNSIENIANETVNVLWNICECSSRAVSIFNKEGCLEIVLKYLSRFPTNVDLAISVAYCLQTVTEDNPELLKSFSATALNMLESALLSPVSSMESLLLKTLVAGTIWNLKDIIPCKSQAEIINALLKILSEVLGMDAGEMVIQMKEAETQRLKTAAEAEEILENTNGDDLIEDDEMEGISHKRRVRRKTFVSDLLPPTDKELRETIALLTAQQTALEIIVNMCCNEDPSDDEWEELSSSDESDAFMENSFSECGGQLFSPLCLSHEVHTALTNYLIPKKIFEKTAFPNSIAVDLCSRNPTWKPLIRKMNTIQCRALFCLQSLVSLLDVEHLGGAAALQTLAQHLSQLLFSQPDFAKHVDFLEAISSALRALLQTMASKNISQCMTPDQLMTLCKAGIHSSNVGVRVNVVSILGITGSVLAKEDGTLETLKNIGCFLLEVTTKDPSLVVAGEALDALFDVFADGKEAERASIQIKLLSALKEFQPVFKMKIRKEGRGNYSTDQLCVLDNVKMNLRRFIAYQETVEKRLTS
# Chain of UniProt Q5JWF2 (Q5JWF2 whole entry, looked up): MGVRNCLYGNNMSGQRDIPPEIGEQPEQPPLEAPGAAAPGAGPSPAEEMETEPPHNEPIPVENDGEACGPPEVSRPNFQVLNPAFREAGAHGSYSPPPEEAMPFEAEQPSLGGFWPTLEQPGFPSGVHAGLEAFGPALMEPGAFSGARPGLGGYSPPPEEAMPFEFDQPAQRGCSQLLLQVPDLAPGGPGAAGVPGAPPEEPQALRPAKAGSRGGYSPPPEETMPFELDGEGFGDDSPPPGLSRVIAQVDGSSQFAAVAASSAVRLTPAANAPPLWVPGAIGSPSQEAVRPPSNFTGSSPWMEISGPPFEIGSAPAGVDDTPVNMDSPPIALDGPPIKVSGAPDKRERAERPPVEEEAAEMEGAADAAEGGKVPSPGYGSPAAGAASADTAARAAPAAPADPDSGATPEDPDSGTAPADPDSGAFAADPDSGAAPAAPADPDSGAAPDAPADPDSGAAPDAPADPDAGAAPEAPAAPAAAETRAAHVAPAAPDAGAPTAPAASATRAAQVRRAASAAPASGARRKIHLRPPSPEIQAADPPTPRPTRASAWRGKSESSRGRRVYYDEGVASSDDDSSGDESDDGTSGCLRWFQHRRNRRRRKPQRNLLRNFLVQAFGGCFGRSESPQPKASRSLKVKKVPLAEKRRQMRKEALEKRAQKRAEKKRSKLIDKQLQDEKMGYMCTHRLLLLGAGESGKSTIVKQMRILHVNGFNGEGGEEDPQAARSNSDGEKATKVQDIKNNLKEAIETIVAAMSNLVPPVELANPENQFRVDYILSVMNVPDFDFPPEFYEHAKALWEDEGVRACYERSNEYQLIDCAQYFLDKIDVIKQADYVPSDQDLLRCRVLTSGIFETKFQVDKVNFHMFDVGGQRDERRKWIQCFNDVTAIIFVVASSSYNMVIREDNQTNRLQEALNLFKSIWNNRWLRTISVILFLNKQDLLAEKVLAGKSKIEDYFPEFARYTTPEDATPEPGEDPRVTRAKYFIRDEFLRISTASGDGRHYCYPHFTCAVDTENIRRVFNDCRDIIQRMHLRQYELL
# Chain of UniProt P05114 (P05114 whole entry, looked up): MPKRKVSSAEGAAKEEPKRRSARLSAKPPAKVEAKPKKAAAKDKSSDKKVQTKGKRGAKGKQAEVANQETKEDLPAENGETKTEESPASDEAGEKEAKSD
# Chain of UniProt Q96HJ9 (Q96HJ9 whole entry, looked up): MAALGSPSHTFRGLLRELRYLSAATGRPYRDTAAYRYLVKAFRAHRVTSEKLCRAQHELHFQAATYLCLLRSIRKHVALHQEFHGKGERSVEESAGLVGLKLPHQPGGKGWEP
Target,log2 fold change [1],log2 fold change [2],log2 fold change [3],log2 fold change [4],log2 fold change (Nexturastat A),log2 fold change (vemurafenib),log2 fold change [5],log2 fold change [6],log2 fold change (givinostat),log2 fold change (barasertib),log2 fold change [7],log2 fold change (volasertib),log2 fold change [8],log2 fold change (epoxomicin),log2 fold change [9],log2 fold change [10],log2 fold change [11],log2 fold change (rosiglitazone),log2 fold change [12],log2 fold change [13]
FUCA1 (UniProt P04066),0.03,0.009,0.021,0.092,-0.054,-0.007,0.066,-0.016,0,0.012,-1.33 (active),-1.73 (active),-0.061,-0.03,0.007,-0.006,-0.025,-0.008,-0.017,-0.141
HMG20A (UniProt Q9NP66),-0.051,-0.009,-0.153,-0.016,0.033,0.027,0.016,0.149,0.03,0.024,0.083,-0.155,0.029,-0.107,-0.031,0,0.053,0.017,0.143,-0.003
HEATR3 (UniProt Q7Z4Q2),0.004,0.116,0.034,0.047,0.016,0.007,0.082,-0.067,0.069,0.144,-0.308,-0.36 (active),0.033,0.039,-0.051,0.276,0.058,0.059,0.007,-0.34
HMOX2 (UniProt P30519),0,-0.06,0.036,-0.019,-0.023,0.034,0.012,0.097,0.015,0.042,-0.015,-0.251 (active),0.074,0.009,-0.054,-0.069,0.008,0.012,0.011,0.054
FNTB (UniProt P49356),0.032,-0.058,0,0,-0.041,0.011,-0.052,0.029,-0.083,-0.034,0.948 (active),0.707 (active),0.01,0.044,-0.006,-0.212,0.02,0.062,-0.055,-0.088
GNAS (UniProt Q5JWF2),0.105,-0.043,-0.014,-0.027,-0.01,0.034,-0.027,0.067,-0.036,-0.011,0.125,0.164,0.032,0.011,0.016,0,-0.02,0.006,-0.03,0.057
FBXO6 (UniProt Q9NRD1),0.006,0.006,0.048,0.026,-0.04,0.044,0.014,-0.01,-0.093,-0.008,0.683 (active),0.696 (active),0.096,-0.029,-0.037,-0.038,0.036,0.006,0.005,0.366 (active)
HMGN1 (UniProt P05114),0.056,0.027,-0.048,0.078,-0.017,0.004,-0.064,-0.033,-0.119,-0.06,0.054,0.141,-0.044,-0.008,0.063,0.045,-0.094,-0.027,0.039,0.101
FMC1 (UniProt Q96HJ9),-0.036,-0.029,0.027,0.004,-0.038,-0.065,0.014,-0.074,-0.051,0.022,0.04,0.102,-0.039,0.059,-0.102,0.046,-0.057,0.044,-0.01,-0.02
GALNT4 (UniProt Q8N4A0),0.008,0.017,-0.029,0.013,-0.049,-0.037,-0.001,-0.01,0.005,0.011,-0.062,-0.334 (active),-0.032,-0.041,-0.032,-0.031,0.007,0.051,-0.007,-0.367 (active)
IGF2BP2 (UniProt Q9Y6M1),0.009,-0.001,-0.008,-0.094,0.383,0.065,0,-0.011,0.153,-0.041,0.176,-0.076,-0.063,-0.203,0.016,0.076,0.01,-0.044,0.432,-0.016
GUK1 isoform 2 (UniProt Q16774),0.173,-0.062,-0.018,0.093,-0.065,0.118,-0.002,0.026,0.072,-0.018,-0.116,0.081,0.097,0.12,-0.151,-0.167,0.049,0.158,0,0.071
GIGYF2 (UniProt Q6Y7W6),-0.075,0.058,0.01,0.044,0.05,0.043,0.048,0.049,0.092,0.093,-0.093,-0.52 (active),0.02,0,-0.046,-0.039,0.032,0.069,0.021,-0.221 (active)
GALK1 isoform 2 (UniProt P51570),0.244,0.004,0.144,0.02,-0.082,0.144,0.183,0.033,0.018,-0.007,-0.03,-0.009,0.053,0.131,0.026,-0.064,0.106,0.024,-0.049,-0.03
GLS isoform 3 (UniProt O94925),0.004,-0.119,-0.01,0.167,0.087,0.155,0.236,0.061,0.031,0.061,-0.172,-0.699 (active),0.126,0.152,-0.017,-0.055,0.069,0.046,-0.039,-0.364

# Reference: the supplement of paper PMC10849652
